Test results reported in the supplement of paper PMC3334620.
Over roughly 33,000 sequences, “E-score (-0.5 to 0.5)” has its median near -0.016; the highest 2% begin near 0.3. For the sample, the highest values were picked, then their nearest neighbours and some sequences at random.

Molecular target: T1, Yer184c (UniProt P39961)
T1 sequence: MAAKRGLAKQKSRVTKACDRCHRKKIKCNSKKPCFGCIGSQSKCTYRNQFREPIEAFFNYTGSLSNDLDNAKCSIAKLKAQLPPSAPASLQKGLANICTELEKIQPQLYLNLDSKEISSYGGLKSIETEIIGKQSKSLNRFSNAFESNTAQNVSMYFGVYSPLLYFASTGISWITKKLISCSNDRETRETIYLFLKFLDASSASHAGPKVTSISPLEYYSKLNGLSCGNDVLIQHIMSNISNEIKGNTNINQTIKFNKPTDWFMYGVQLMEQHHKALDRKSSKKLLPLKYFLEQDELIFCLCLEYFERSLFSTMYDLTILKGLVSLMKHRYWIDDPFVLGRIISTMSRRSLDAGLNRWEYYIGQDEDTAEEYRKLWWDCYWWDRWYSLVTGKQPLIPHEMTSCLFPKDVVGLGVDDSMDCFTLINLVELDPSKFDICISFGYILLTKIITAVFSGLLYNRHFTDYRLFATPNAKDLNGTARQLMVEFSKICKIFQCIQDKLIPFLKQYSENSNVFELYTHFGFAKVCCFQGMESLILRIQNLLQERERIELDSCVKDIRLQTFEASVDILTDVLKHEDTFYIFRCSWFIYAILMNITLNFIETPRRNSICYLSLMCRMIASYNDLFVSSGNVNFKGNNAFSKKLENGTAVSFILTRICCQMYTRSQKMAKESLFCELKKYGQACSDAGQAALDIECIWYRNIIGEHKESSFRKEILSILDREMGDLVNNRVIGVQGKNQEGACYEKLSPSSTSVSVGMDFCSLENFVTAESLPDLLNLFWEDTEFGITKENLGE
Assay: PBM E-score (8-mer binding enrichment) (E-score (-0.5 to 0.5)); higher = stronger / more preferred TF binding
Conditions: protein concentration: 100 nM; construct: GST-full length
Summary of the method: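 Universal all-10-mer Agilent arrays, fresh or stripped once, were converted to double-stranded form by primer extension. GST-tagged yeast transcription factors from PURExpress in vitro transcription/translation, full-length or DNA-binding domain only, were applied at about 100-200 nM and detected with fluorescent anti-GST. After masliner normalisation, the Universal PBM Analysis Suite scored each ungapped eight-base word together with its reverse complement by E-score.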

Sequence | PBM E-score
GATAAAAA | 0.29
GTCGGACA | 0.193
CAGTAAAG | -0.177
ATACGCGG | -0.0243
AGCCGGGA | 0.311
CAGCTTCG | -0.0525
CATCCGGG | 0.223
CAAATTAA | 0.0386
GCGGAGTA | 0.0105
TCAACACA | 0.179
TCCGGCGA | 0.38
TGCCGACA | 0.222
TCGGAAAA | 0.382
CCAATTGG | 0.041
GCCGGACA | 0.36
ATATATAG | 0.282
GAGCCGAA | 0.372
CGCCGGAG | 0.222
AGCATATG | -0.242
CCCTACCC | -0.256
AGTTATGG | -0.0312
ACCCCACC | 0.0874

Sequence | PBM E-score
CTACCGGC | 0.0792
GGACGCCA | -0.224
CAGTGGCC | -0.0943
AGAAGCTC | 0.0486
AATTCCAA | 0.116
CTCCGAGA | 0.247
CCGGCGCG | 0.305
CACCGAGA | -0.212
GCGCAAGA | 0.188
GTTCGCGA | 0.311
CGGGTTGC | 0.118
CCGAACAG | 0.216
AGGCTGAT | -0.161
AAAGCCGT | 0.262
ACAGTTAT | -0.0291
CACTTCTC | -0.119
GAGCCGCA | 0.0573
AATTCCGT | 0.328
CGAGCTCC | 0.0493
GTCGGAAA | 0.318
GTATCCGA | 0.304
ACGCCGGG | 0.21

Sequence | PBM E-score
AATGCAAT | -0.256
TAGCCGAA | 0.276
ACGAAAAG | 0.187
ACGCGGCC | -0.0466
AAGCGCCG | 0.373
ACGGCACG | 0.194
CTATATAG | -0.109
ACCGAACG | 0.235
CTCTCGGC | 0.238
CGGGCCCG | 0.351
CATCGCAG | -0.28
CCGGCTAG | 0.277
CCATAGCG | -0.124
ATTCCAGC | -0.0455
AATGGCCG | 0.0612
CACCATCC | -0.292
GACTTCCC | -0.0878
GCCGAGGA | 0.335
ACAGCGGA | 0.0362
GGGAAAAC | -0.00619
CAGATCCG | 0.317
GCGGGACC | -0.0189

Sequence | PBM E-score
CGCGGCAA | 0.274
CGGCCGCA | 0.277
ACGCTAAA | 0.0442
GCGAACAA | 0.246
AGCCGGTC | 0.144
ATTTCCGG | 0.445
AGTGAGCA | -0.0113
GTTCCAAA | 0.158
CCTCAACA | 0.126
AGATCGGA | 0.34
GGTCGGAA | 0.225
AAATTTAT | 0.286
CTTATAAA | 0.174
ATATATTC | 0.319
GGTCGAAA | -0.168
GCGGAACC | 0.268
ATATAAAT | 0.305
AACCGGGA | 0.188
CAGTCTCG | -0.0905
CTCAGTAA | -0.0129
ACGGATGA | 0.0817
